The whole screen tested about 96,000 compounds, of which about 19,000 (20%) were called active.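 Rule for the calls: active = blocking of liver enzyme CYP2C9 beyond about 50% at 5 µM (limit read from the data); inactive = the rest.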 Only a sample is shown.
molecular target: Cytochrome P450 2C9 (Homo sapiens) (UniProt P11712); test: blockers of cytochrome P450 2C9 activity – biochemical, luminescence, ADME assay, primary screen (AID 777); settings: CYP2C9 Supersomes, luciferin-H conversion, at 5 µM, active compounds read high
Sequence (P11712 whole entry, looked up): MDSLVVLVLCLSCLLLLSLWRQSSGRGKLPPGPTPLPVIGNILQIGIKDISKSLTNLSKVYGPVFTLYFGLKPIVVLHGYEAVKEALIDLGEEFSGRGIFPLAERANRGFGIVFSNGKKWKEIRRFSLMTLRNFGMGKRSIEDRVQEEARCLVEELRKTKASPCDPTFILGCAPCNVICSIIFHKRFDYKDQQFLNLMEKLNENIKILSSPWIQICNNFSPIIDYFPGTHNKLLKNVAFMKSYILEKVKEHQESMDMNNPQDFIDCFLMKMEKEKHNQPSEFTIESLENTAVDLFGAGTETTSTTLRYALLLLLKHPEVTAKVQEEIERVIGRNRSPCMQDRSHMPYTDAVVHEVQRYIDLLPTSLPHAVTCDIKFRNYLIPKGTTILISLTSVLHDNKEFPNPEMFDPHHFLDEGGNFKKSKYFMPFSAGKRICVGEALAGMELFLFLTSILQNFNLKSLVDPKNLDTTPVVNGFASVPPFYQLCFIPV

inhibition, active:
CC(C)C(=O)Nc1cccc(C(=O)Nc2ccc3c(c2)OCO3)c1 57.2%
COC(=O)c1ccc(C2C3=C(Nc4nnnn42)c2ccccc2OC3)cc1 (configuration not stated) 92.8%
COc1ccc(-c2oc(/N=C/N3CCCC3)c(C#N)c2-c2ccc(OC)cc2)cc1 96.9%
O=C(CN1C(=O)NC(Cc2ccccc2)(Cc2ccccc2)C1=O)NCC1CCCCC1 55%
CCc1cc2c(N3CCN(c4nnc(CC)s4)CC3)ncnc2s1 59.6%
CSc1cccc(NC(=O)C2CCCN2S(=O)(=O)c2ccc3c(c2)CCC(=O)N3)c1 (configuration not stated) 81.6%
C=CCn1c2ccccc2c2nnc(SC(CC)C(=O)Nc3nc(C)c(C(=O)OCC)s3)nc21 (configuration not stated) 75%
Cc1ccc(-c2noc(-c3ccccc3C(=O)NCC3CCCO3)n2)cc1 (configuration not stated) 70.8%
CCC(c1nnnn1C1CCCC1)N1CCN(C(=O)c2ccco2)CC1 (configuration not stated) 84.4%
CCN(CC)C(=O)CN(c1cccc(OC)c1)S(=O)(=O)c1ccc(C)cc1 94%
O=S(=O)(c1ccc(F)cc1)n1ccc(-c2cnc(-c3ccccc3)s2)n1 53.9%
COCCn1c(CN2CCC(Cc3ccccc3)CC2)nc2c1c(=O)n(C)c(=O)n2C 54.2%
CCCCCC(=O)Nc1ccc2oc(-c3ccncc3)nc2c1 75.3%
COc1ccccc1NC(=O)[C@H](COCc1ccccc1)NC(=O)OC(C)(C)C 51.7%
CCOc1ccc(C(=O)N(Cc2ccc(N(C)C)cc2)C2CCS(=O)(=O)C2)cc1 (configuration not stated) 65.3%

inhibition, inactive:
CCOC(=O)c1sc(NC(=O)CSc2ncccn2)c(C#N)c1C 45.3%
Cc1nc(C)c2c(c1C(F)(F)F)-c1ccccc1C2(F)F -9.6%
c1ccc2c(c1)OCC(c1nn3cnnc3s1)O2 (configuration not stated) 7%
COC(=O)CN(c1cccc(C(C)=O)c1)S(C)(=O)=O 40.7%
COc1ccc(Cl)cc1S(=O)(=O)N1CCN(CC(=O)C(C)(C)C)CC1 -142%
COC(=O)c1sc(=S)n(-c2ccc(Cl)cc2)c1C 40.2%
CSC1=N/C(=C\C=C\c2cccs2)C(=O)S1 -10.5%
Cc1noc(COc2ccccc2OCC(O)CNC(C)(C)C)n1 (configuration not stated) 26.1%
CCOC(=O)C1CCCCN1Cc1ccc(OC)c(OC)c1OC (configuration not stated) 29.7%
Cc1cc(NC(=O)CSc2nnc(-c3ccc(Cl)s3)o2)no1 18.4%
O=C(NCc1ccco1)c1ccc(CS(=O)(=O)Cc2ccc(F)cc2)o1 40.7%
CC(=O)Oc1cccc(N2C(=O)C3CC=C(Cl)CC3C2=O)c1 (configuration not stated) 3.2%
CCCSc1nc2c(c(=O)n(C)c(=O)n2C)n1Cc1ccc(C)cc1 9.9%
Cc1cc(C(F)(F)F)c(C#N)c(SCC(=O)NC2CC2)n1 17.2%
Cc1cc(NC(=O)CCC2COc3ccccc3O2)no1 (configuration not stated) 7.1%
Cc1cc(C)c2c(n1)nn1c(-n3ccnc3)cc(C)nc21 -4.3%
CCOC(=O)C1=C(c2ccccc2)O/C(=C(/C(=O)OC)C(F)(F)F)S1 20.8%
O=C(OCN1C(=O)c2ccccc2C1=O)/C(=C\c1ccco1)NC(=O)c1ccccc1 14%
CCOC(=O)N1CCN(C(=O)CSc2nnc(-c3c[nH]c4ccccc34)n2CCOC)CC1 14.7%
C=CCn1c(C)cc(C(=O)CN2C(=O)c3ccccc3C2=O)c1C -61.6%
Cn1c(SCC(=O)N2CCOCC2)nnc1-c1ccc(NC(=O)c2ccccc2F)cc1 13%
O=C(N/N=C\c1ccc(-c2ccc(Cl)c(Cl)c2)o1)C(=O)N1CCCC1 33.8%
CCOC(=O)C1(S(=O)(=O)c2ccc(Cl)cc2)CCN(Cc2ccccc2)CC1 21.8%
CC(C)Nc1ncnc2c1nnn2Cc1ccccc1 -0.4%
Cn1c(=NC(=O)CSCC(=O)N2CCOCC2)sc2ccccc21 -13.1%
CSc1ccc(CCNC(=O)C2CCN(c3nnc(-n4cccc4)s3)CC2)cc1 37%
Cc1ccc(N(CC(=O)Nc2cccc(N(C)S(C)(=O)=O)c2)S(C)(=O)=O)cc1 5.5%
Nc1c(-c2ccc(F)cc2)cnc2ncnn12 -25.1%
Cc1cc(=O)[nH]c(SCc2cccc(F)c2)n1 23.7%
CN(c1cccc(NC(=O)Nc2ccc(Cl)cc2)c1)S(C)(=O)=O 30.6%
Cc1c(Br)cc(C(=O)N2CCCCCC2)c(C)c1C -38.3%
O=C1CC(C(F)(F)C(F)(F)C(F)(F)C(F)(F)F)=Nc2ccccc2N1 9%
CN1CCN(Cc2c(O)ccc3c2oc(=O)c2ccccc23)CC1 -22.3%
CC(C)(C)NC(=O)NC(=O)COC(=O)CCC1CCCCC1 11.7%
O=C(NCc1ccc(Cl)c(Cl)c1)c1cccnc1 14.6%
O=C(CSCc1c(Cl)cccc1Cl)NN1C(=O)c2ccccc2C1=O 34.3%
Cc1nc2nc[nH]n2c(=O)c1NC(=O)c1cccc(OCC(C)C)c1 7.2%
Cc1cc(C)cc(OCC(=O)Nc2nc3ccc([N+](=O)[O-])cc3s2)c1 48.4%
O=C(NCCc1ccccc1)c1ccc(OCCOc2ccccc2)cc1 -10.5%
COc1ccc(C2CC(c3ccc(Cl)cc3Cl)Nc3nc(N)nn32)cc1OC (configuration not stated) 9.8%
Cn1nnc2cc(C(=O)NCCC3=CCCCC3)ccc21 -22.1%
COc1ccc(/C(N)=N/OC(=O)Oc2ccccc2)cc1 21.5%
CC1CCCC(NC(=O)CN2CCN(Cc3ccc(Cl)cc3)C2=O)C1C (configuration not stated) 15.9%
O=C(O)COc1nsnc1N1CCOCC1 -22.9%
Cc1oc(-c2ccccc2Cl)[n+]([O-])c1C 7.1%
CCN(Cc1cc2cc(C)ccc2[nH]c1=O)S(=O)(=O)c1ccccc1 5.9%
CCC(C)(C)n1nnnc1CN1CCN(c2nc3ccc(C)cc3cc2C#N)CC1 8.7%
